# esBAF inh = blocks esBAF chromatin remodeling in mouse ES cells; Bmi1-luciferase knock-in reporter, 24 h; 100% = twice the neutral-well signal; reporter increase, % at 12.5 µM; hit rate 2% among 350,000; AID 602393; in the data active = activation above about 40%; inconclusive = no clear call, values can overlap the other calls;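 note: 0% = median of the plate's neutral control wells and 100% = double that signal; a rise in the Bmi1 reporter signal indicates esBAF inhibition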
# HSF-1 act = increases HSF-1 driven luciferase reporter signal. NIH3T3-HGL HSF-1 luciferase reporter, MG132, 8 h; 100% = twice DMSO control signal. activation, % at 9 µM. hit rate 1.7% among 300,000. AID 504408;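 active = mean replicate activation of at least 50% with a set share of replicates each reaching 50%; inconclusive = only one of those two conditions met; inactive = mean below 50% and too few replicates reaching it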;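 note: 0% = median of the neutral control wells and 100% = twice that signal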
# Wnt bcat act = activates Wnt/beta-catenin signaling in a reporter cell assay. activator, plate reader. hit rate 1.2% among 300,000. activation, % at 9.35 µM. AID 743398; in the data active = activation above about 30%, passing the limit was not always enough; inconclusive = no clear call, values can overlap the other calls;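 note: 0% = neutral control wells and 100% = positive control wells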
# MITF TRPM1 HTS = increases MITF-driven TRPM1 promoter luciferase signal; SK-MEL-5 TRPM1-promoter luciferase, 24 h; % of positive control, neutral wells = 0; activation, % at 12.5 µM; hit rate 0.75% among 300,000; AID 588334;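 active = mean activation of at least 80% with every replicate also reaching 80%; inconclusive = mean reaches 80% but some replicate falls short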;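 note: 0% = neutral control wells and 100% = parthenolide positive control wells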
# HSF1 inhib = HSF1 inhibition; NIH3T3-HGL HSE-luciferase, MG132-induced, luminescence 8 h; hits give low values; activity change, negative = inhibition, % at 7.5 µM (by protocol); hit rate 0.77% among 300,000; AID 2098;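 active = more than half of replicate wells show activity change below -50%, luminescence cut by over half; inconclusive = some wells, but at most half, below -50%; inactive = no replicate well below -50%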;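 note: luciferase reports HSF-1 transcriptional activity via heat shock element; 0% = median of DMSO wells and -100% = zero luminescence signal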
# The depositor's hits bear a star; ? = inconclusive; nt = not tested or not shown. Rows were chosen to be rich in hits. Some 3.8% of all compounds tested hit in one or more screens of this group.
SMILES,esBAF inh,HSF-1 act,Wnt bcat act,MITF TRPM1 HTS,HSF1 inhib
C[C@@H]1CCCCO[C@H](CN(C)C(=O)Nc2ccc(F)cc2)[C@@H](C)CN([C@@H](C)CO)C(=O)c2cc(NC(=O)C3CCCCC3)ccc2O1,0,nt,nt,nt,nt
COc1cccc(CNC(=O)[C@H]2[C@H](CO)[C@H]3Cn4c(ccc(-c5cccnc5)c4=O)[C@H]3N2C)c1,-5,nt,nt,nt,nt
CCCNC(=O)N1C[C@@H]2[C@H](c3ccccc31)[C@H](CO)N2C(=O)NCCC,0,nt,nt,nt,nt
CO[C@H]1CN(C)C(=O)c2cc(NS(C)(=O)=O)ccc2OC[C@H](C)N(Cc2ccccn2)C[C@H]1C,-3,nt,nt,nt,nt
C[C@H](CO)N1C[C@H](C)[C@@H](CN(C)S(=O)(=O)c2ccccc2)Oc2ccc(NS(=O)(=O)c3ccc(F)cc3)cc2CC1=O,7,nt,nt,nt,nt
[O-]/[N+](=C/c1cccnc1)c1ccc(Br)cc1,12,35,-2,32,22
O=C(Nc1ccccc1)c1ccc(-c2ccccc2)s1,nt,13,5,85*,19
CCN(CCO)c1nc(SC)nc2c1sc1nc(-c3ccco3)c3c(c12)CCC3,-4,58*,nt,nt,36
CN(C)S(=O)(=O)Oc1ccccc1C(=O)Nc1ccc(F)cc1F,nt,11,-3,1,1
O=C(Nc1ccccc1)N1CCCN(c2ccc(C(F)(F)F)cc2[N+](=O)[O-])CC1,nt,54*,26,nt,39
Cc1cc(C[n+]2cc(Cl)ccc2N)c2ncccc2c1,0,-11,-1,2,-3
CCOC(=O)C1=C(CP(=O)(c2ccccc2)c2ccccc2)NC(=O)NC1c1ccc(Cl)cc1 (configuration not stated),0,19,-6,-6,8
CN1C(=O)c2cc(NC(=O)c3ccccc3Cl)ccc2OC[C@@H]2O[C@@H](CC(=O)O)CC[C@@H]21,-8,nt,nt,nt,nt
COc1ccc(NC(=O)Nc2ccc3c(c2)CC(=O)N([C@H](C)CO)C[C@@H](C)[C@H](CN(C)S(=O)(=O)c2c(C)noc2C)O3)cc1,-4,nt,nt,nt,nt
CCS(=O)(=O)c1ccc(C=NNc2nc3ccccc3o2)cc1,nt,nt,-3,104*,nt
Cc1nc2c(-c3ccc(F)cc3)cnn2c2c1CCC2,nt,52*,?,9,26
O=c1c2ccccc2nc(-c2ccc(Br)cc2)n1Cc1ccccc1,-8,-1,1,1,0
CC(CCc1ccccc1)NC(=O)c1cccc([N+](=O)[O-])c1 (configuration not stated),nt,-66,nt,-7,-53*
CCc1ccc(NC(=O)c2n[nH]c(=O)c3ccccc23)cc1,60*,36,29,107*,8
CCCCCn1cnc2sc(-c3ccccc3)cc2c1=O,82*,57*,22,107*,30
O=C(c1cc(-c2ccc(Cl)cc2)on1)N1CCCCCC1,11,45,-5,64,25
O=S(=O)(Nc1c(O)ccc2ccccc12)c1cccc2ccccc12,nt,-92,nt,nt,-90*
Cc1cc(C)cc(Cn2ncc(Cl)c(Cl)c2=O)c1,nt,117*,0,nt,88
O=C1CCC[C@@H]2C[C@@]3(C[C@@H]4CCN1[C@H]24)Nc1cc(Cl)c(Cl)cc1NC3=NCc1ccccc1,74*,nt,9,1,nt
O=C(/C=C/c1ccccc1Cl)Nc1ccccc1,nt,40,45*,nt,15
SMILES,esBAF inh,HSF-1 act,Wnt bcat act,MITF TRPM1 HTS,HSF1 inhib
C[C@@H]1CN([C@H](C)CO)C(=O)Cc2cc(NC(=O)CCC(F)(F)F)ccc2O[C@H]1CN(C)CC1CCCCC1,-2,nt,nt,nt,nt
CC1(C)CC(=O)C2=C(C1)NC(Nc1nc3ccccc3o1)=NC2c1ccccn1 (configuration not stated),6,2,-2,-3,-5
COC(=O)c1c(C)[nH]c(C(=O)/C=C/c2ccc(C)cc2)c1C,nt,16,-14,nt,4
O=C(C[C@@H]1CC[C@H]2[C@@H](COC[C@H](O)CN2Cc2nccs2)O1)NCc1ccccc1F,-5,nt,nt,nt,nt
CCOC(=O)c1snc(C(=O)NC2CCCCC2)c1N,60*,61*,20,84*,32
COc1ccc2nc(NC(=S)NC(=O)c3ccco3)sc2c1,nt,8,22,73,13
CCCC#Cc1cnc2c(c1)C(=O)N([C@@H](C)CO)C[C@@H](C)[C@H](CN(C)C(=O)c1cccc(F)c1)O2,8,nt,nt,nt,nt
O=C(Cn1ccc([N+](=O)[O-])n1)N1CCCc2ccccc21,9,4,32*,14,3
COn1c(-c2ccc(Cl)cc2)nc2ccc(Cl)cc21,5,111*,57*,22,84
Cc1cc(Cl)cc2sc(NC(=O)C3CC3)nc12,18,-6,8,1,6
Cc1cc(Cl)ccc1NC(=S)Nc1ccccn1,nt,55*,1,24,27
COc1ccc(Nc2oc(-c3ccc(Cl)cc3)nc2C#N)cc1,58*,?,13,31,26
Cc1c(C(=O)c2no[n+]([O-])c2C(=O)c2cnn(C)c2C)cnn1C,-60,-95,nt,-14,-94*
CN(C)CCCNc1ncnc2scc(-c3ccccc3)c12,nt,-14,40*,1,-8
CC(C)NC(=O)N(C)C[C@@H]1Oc2cc(C3=CCCC3)ccc2S(=O)(=O)N([C@H](C)CO)C[C@H]1C,-4,nt,nt,nt,nt
O=C(O)CCc1ccc(-c2ccc(Br)cc2)n1-c1cccc(O)c1,73*,4,17,-25,8
CC(C)(C)C1CCC(=NNc2ccc(S(N)(=O)=O)cc2[N+](=O)[O-])CC1 (configuration not stated),nt,5,-2,11,5
c1ccc(-n2ncc3c(N4CCCCC4)ncnc32)cc1,-73,-42,-2,-16,-34
O=C(C[C@H]1C[C@@H]2c3cc(NC(=O)CC4CC4)ccc3O[C@@H]2[C@@H](CO)O1)NCc1cccnc1,-4,nt,nt,nt,nt
O=C(NCCc1ccccc1)c1ccc(Cl)c(S(=O)(=O)N2CCCC2)c1,59*,37,nt,40,16
CCOC(=O)C1=C(N)OC2=C(C(=O)CC(C)(C)C2)C1c1ccccc1OCC#N (configuration not stated),-9,-64,-10,-9,-57*
COc1cccc2sc(NNC(=O)COc3ccccc3)nc12,0,-4,-1,-1,0
O=C(Nc1ccc(N2CCCC2)cc1)c1cc2ccccc2o1,43*,48,2,28,8
C[C@@H]1CCCCO[C@@H](CN(C)S(=O)(=O)c2ccc(F)cc2)[C@H](C)CN([C@@H](C)CO)C(=O)c2cc(NC(=O)c3ccncc3)ccc2O1,5,nt,nt,nt,nt
Cc1cc(C)nc(NNC2=CC(=[N+]3CCCCC3)CC(C)(C)C2)n1,nt,-77,1,-14,-71*
SMILES,esBAF inh,HSF-1 act,Wnt bcat act,MITF TRPM1 HTS,HSF1 inhib
CC(C)CC#Cc1ccc2c(c1)O[C@@H](CN(C)C(=O)c1cnccn1)[C@H](C)CN([C@H](C)CO)S2(=O)=O,1,nt,nt,nt,nt
C[C@@H]1CN([C@H](C)CO)C(=O)c2cccc(NC(=O)c3ccncc3)c2O[C@@H]1CN(C)S(=O)(=O)c1cccs1,-2,nt,nt,nt,nt
C[C@H](CO)N1C[C@H](C)[C@H](CN(C)Cc2ccc(Oc3ccccc3)cc2)Oc2ccc(NS(=O)(=O)c3cn(C)cn3)cc2C1=O,4,nt,nt,nt,nt
C[n+]1c(/C=C/c2ccc(O)cc2)ccc2ccccc21,62*,3,24,30,6
COC(=O)c1c(-c2ccc(OC)cc2)sc2ccc(N3CCOCC3)cc12,42*,nt,11,69,nt
CCCn1cnc2c(SCc3ccccc3F)nc(N)nc21,53*,nt,-1,61,nt

# Source: PubChem BioAssay
